Screening results: PubChem BioAssay, National Center for Advancing Translational Sciences (NCATS)
MCF10A rereplic – DNA re-replication induction in MCF 10a cells; MCF 10A DNA re-replication, Hoechst nuclear intensity, 48 h; Potency, µM (doses to about 46.1 µM), actives largely listed as activators; actives 2.9% (n = 350,000); note: nearly all actives have a fitted effect of over 50% in size
SW480 rereplic – DNA re-replication induction in SW480 cells; Potency, µM (highest dose often 46.1 µM), most hits filed as activators; AID 624297; actives 1.8% (n = 340,000); SW480 DNA re-replication, Hoechst DNA content imaging, 48 h; note: nearly all actives have a fitted effect of over 55% in size
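DNA re-replication was detected as more nuclei of elevated Hoechst intensity after 48 hr exposure to compound (23 nL pinned per well of 250 cells).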
IL1B secr inh – inhibitors of inflammasome signaling (IL-1 beta secretion). THP-1 LPS/ATP IL-1B secretion, AlphaLISA, 16 h; stronger effect = lower value. activity change, % at 57.5 µM. actives 4.7% (n = 360,000). AID 743279; in the data active = activity change below about -50%; inconclusive = mostly about -30% to -49%
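Secreted IL-1B measured by AlphaLISA bead assay after 16 h compound exposure of THP-1 cells; compounds (final up to 57.5 uM) added 1 h before LPS (250 ng/mL) and ATP (1.25 mM) stimulation; lower signal means less secretion.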
TDP1 cell noCPT – qHTS for Inhibitors of human tyrosyl-DNA phosphodiesterase 1 (TDP1): qHTS in cells in absence of CPT | DT40 Tdp1-/- hTDP1 cells, no CPT, ATP luminescence, 48 h | Potency, µM (doses to about 46.2 µM), usual class: inhibitors | actives 15% (n = 420,000); note: nearly all actives have a fitted effect of over 55% in size
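Camptothecin absent (DMSO only). Human TDP1-complemented DT40 knockout cells, 400 cells/well, 37 °C for minimum 48 hr; ATP measured via CellTiter-Glo, 30 min dark incubation, luminescence.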
TDP1 cell CPT – growth inhibition of DT40 Tdp1-/-;hTDP1 cells with camptothecin (screen for TDP1 inhibitors); chicken DT40 Tdp1-/-;hTDP1 cells + 20 nM CPT, ATP luminescence, 48 h; actives 12% (n = 420,000); Potency, µM (series often up to 46.2 µM), most hits filed as inhibitors; note: nearly all actives have a fitted effect of over 55% in size
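Chicken DT40 Tdp1-/- cells complemented with human TDP1, 400 cells/well, exposed to compounds plus 20 nM camptothecin for at least 48 h at 37 C; viability read as ATP content by CellTiter-Glo luminescence.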
Chronic BCR inh – chronic active BCR signaling inhibition | Potency, µM (series often up to 46.1 µM), actives largely listed as inhibitors | actives 0.05% (n = 340,000) | ABC-DLBCL IkBa-CBG/CBR reporter, luminescence ratio, 4 h; active = well fitted inhibition curve with a large enough effect in the signal ratio, with a control signal flat, not every such curve was filed as active; inconclusive = small, poorly fitted or top-dose-only effect, or effect the other way, or a change in a side signal; the % refers to the signal ratio
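Concentration-response series (up to 46 uM) were applied to TMD8 dual-reporter cells for 4 h at 37C with doxycycline. Green/red ratio, after filter-overlap correction, defined %Activity; red signal alone was normalised to basal cells and zero luminescence.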
Large screens that a line does not name were inactive. This is a sample that favours compounds with a hit; in the whole collection about 19% have one here. Unless noted, calls come from the whole dose curve; as a rule, active = well fitted curve in the direction sought with a large enough effect; inconclusive = small, poorly fitted or top-dose-only effect, or another doubt; inactive = no such curve, though single readings can be large; an effect the other way counts as inactive or inconclusive.

CCc1nnc(SCC(=O)Nc2ccccc2)n1CC1CCCO1 (stereo unspecified)	none
N#C/C(=N\Nc1ccc(Cl)c(Cl)c1)C(=O)C1CC1	MCF10A rereplic inconclusive, IL1B secr inh inconclusive, TDP1 cell noCPT 6.5µM, TDP1 cell CPT 21µM, Chronic BCR inh inconclusive
COc1ccc(C(=O)COc2ccc(F)cc2)c(O)c1	IL1B secr inh inconclusive
O=C1c2ccccc2CCCC12N=NCC2c1cccc2ccccc12 (stereo unspecified)	TDP1 cell noCPT inconclusive, TDP1 cell CPT inconclusive
Cc1ncc(CO)c2c1Oc1nc(-c3ccccc3)nc(SCC(=O)Nc3cccc(C(F)(F)F)c3)c1C2	TDP1 cell noCPT 4.6µM, TDP1 cell CPT 6.5µM (no result: MCF10A rereplic, SW480 rereplic, IL1B secr inh, Chronic BCR inh)
CC(Nc1cccc2ccccc12)C(=O)N/N=C/c1ccccn1 (stereo unspecified)	SW480 rereplic inconclusive, TDP1 cell noCPT 21µM, TDP1 cell CPT 26µM, Chronic BCR inh inconclusive
CC(=O)N1CCC2(CC1)OC(=O)C(C)=C2C(=O)Nc1cccc(Cl)c1C	none (no result: MCF10A rereplic, SW480 rereplic, IL1B secr inh, Chronic BCR inh)
CCCc1cc(=O)oc2c(C)c(OCC(=O)Nc3ccc(CN4CCOCC4)cc3)ccc12	TDP1 cell noCPT inconclusive, TDP1 cell CPT 14.6µM
CCS(=O)(=O)N1CCC(C(=O)Nc2ccccc2OC)CC1	none
COc1ccc(CCC(=O)Nc2ccc(OC)c(S(=O)(=O)N3CCCCC3)c2)cc1	TDP1 cell CPT inconclusive
Cc1ccc(OCC(=O)c2cc(C)n(Cc3cccs3)c2C)c([N+](=O)[O-])n1	MCF10A rereplic inconclusive, TDP1 cell noCPT 5.8µM, TDP1 cell CPT 6.5µM
O=C(c1cccc(C(=O)N2CCN(c3ccccc3F)CC2)c1)N1CCN(c2ccccc2F)CC1	TDP1 cell noCPT 23µM, TDP1 cell CPT inconclusive, Chronic BCR inh inconclusive
CC(Oc1cccc(Cl)c1)C(=O)Nc1cc(=O)n(C)c(=O)n1C (stereo unspecified)	TDP1 cell noCPT 13µM, TDP1 cell CPT inconclusive
c1cc2c(cc1-c1cnc3n1CCC3)OCCO2	TDP1 cell noCPT inconclusive, TDP1 cell CPT 18µM
NS(=O)(=O)c1cccc(NC(=O)c2ccno2)c1	Chronic BCR inh inconclusive
Cc1cc(Nc2ccccc2O)nc(C)n1	none (no result: MCF10A rereplic, SW480 rereplic, IL1B secr inh, Chronic BCR inh)
COc1cc(-c2nc(C)cnc2C)cc2c1OCCN(C(=O)Cn1nc(-c3ccccc3)c3ccccc3c1=O)C2	none (no result: MCF10A rereplic, SW480 rereplic, IL1B secr inh, Chronic BCR inh)
O=C(c1ccc(Cl)cc1)n1nc(-c2ccccc2)nc1NCc1ccco1	none (no result: MCF10A rereplic, SW480 rereplic, IL1B secr inh, Chronic BCR inh)
CCCCc1nnc(NC(=O)CN2C(=O)NC3(CCCCC3)C2=O)s1	none
COc1ccc(-c2nc(CN3CCN(Cc4ccccc4)CC3)c(C)o2)cc1	none
Cc1nc(SCC(=O)Nc2ccccc2Cl)c2c(C)c(C)sc2n1	MCF10A rereplic 23µM, TDP1 cell noCPT inconclusive, TDP1 cell CPT inconclusive
COc1ccc(-c2csc(NC(=O)CSCC(=O)Nc3cc(C)on3)n2)cc1	TDP1 cell noCPT 23µM, TDP1 cell CPT inconclusive
CCOc1cc(/C=C(/NC(C)=O)C(=O)O)cc(Cl)c1OCc1cccc(Br)c1	Chronic BCR inh inconclusive
CCc1ccc2[nH]c(=O)c(CN(Cc3nnnn3C3CCCC3)C3CCCCC3)cc2c1	IL1B secr inh inconclusive, TDP1 cell noCPT inconclusive, TDP1 cell CPT inconclusive, Chronic BCR inh inconclusive
CCNC(=O)C1CCCN(C(=O)c2ccc(OC(F)F)cc2)CC1 (stereo unspecified)	none (no result: MCF10A rereplic, SW480 rereplic, Chronic BCR inh)
CC(Oc1cccc(Cl)c1)C(=O)N1CCCN(C)CC1 (stereo unspecified)	none
Cc1ccc(NC(=O)NCC(c2ccccc2)N(C)C)cc1 (stereo unspecified)	Chronic BCR inh inconclusive
COc1cc(Nc2ccc(S(N)(=O)=O)cc2)c([N+](=O)[O-])nc1[N+](=O)[O-]	TDP1 cell noCPT inconclusive, TDP1 cell CPT 16µM
COc1ccc(NS(=O)(=O)c2cccc(C(=O)NN=Cc3ccc(OC)c(O)c3)c2)cc1	none
CCOC(=O)Nc1ccc2c(c1)N(C(=O)CCN1CCOCC1)c1ccccc1S2=O (stereo unspecified)	MCF10A rereplic 10µM, SW480 rereplic 5.8µM, IL1B secr inh -63, TDP1 cell noCPT 5.8µM, TDP1 cell CPT 3.7µM, Chronic BCR inh inconclusive
O=C1NC(c2ccc(Br)cc2)=N/C1=C/c1ccco1	MCF10A rereplic inconclusive, SW480 rereplic inconclusive, TDP1 cell noCPT inconclusive, TDP1 cell CPT 7.3µM, Chronic BCR inh inconclusive
CC(C)C1NC2(C(=O)c3ccccc3C2=O)C2C(=O)N(c3ccc(F)cc3)C(=O)C12 (stereo unspecified)	TDP1 cell noCPT 26µM, TDP1 cell CPT 26µM
COc1ccccc1C(=O)NC(=O)Nc1ccc(-c2cc(C(F)(F)F)nn2-c2ccccc2)cc1	TDP1 cell noCPT 4.6µM, TDP1 cell CPT 5.8µM (no result: MCF10A rereplic, SW480 rereplic, IL1B secr inh, Chronic BCR inh)
N=c1oc2ccc(Br)cc2cc1C(=O)NCc1ccccc1	TDP1 cell noCPT inconclusive, TDP1 cell CPT inconclusive
COc1cc(C(=O)Nc2ccc3nc4n(c(=O)c3c2)CCCCC4)cc(OC)c1OC	TDP1 cell noCPT 23.1µM, TDP1 cell CPT inconclusive, Chronic BCR inh inconclusive
Cc1cc(C(=O)CN2C(=O)NC(C)(c3cc(F)ccc3F)C2=O)c(C)n1C1CC1 (stereo unspecified)	SW480 rereplic inconclusive, TDP1 cell noCPT 16µM, TDP1 cell CPT inconclusive
Cc1ccc(NS(=O)(=O)c2cc(NC(=O)c3ccc4c(c3)NC(=O)CS4)ccc2C)c(C)c1	MCF10A rereplic inconclusive, IL1B secr inh -115.5, TDP1 cell noCPT inconclusive, TDP1 cell CPT inconclusive, Chronic BCR inh inconclusive
